Assay results from PubChem BioAssay (EPA / NIEHS).
The source made the active and inactive calls. The calls were made as follows: active = hit-call score of the fitted dose curve at least 0.9, where 1 is the maximum; inactive = score below 0.9.

Experiment: ATG_VDRE_CIS: Attagene CIS-FACTORIAL HepG2 Assay for human Vitamin D Receptor Element (VDRE) (AID 2282968)
Conditions: HepG2 VDRE cis-reporter transcription, actives raise or lower the signal
How it was run: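 Reporter mRNA induction, quantified by capillary electrophoresis of fluorescently labelled RT-PCR products, was read 24 h after dosing HepG2 cells carrying transiently transfected cis-regulated reporter units; gain or loss relative to DMSO.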
With `CCC(=O)/C=C/C1C(C)=CCCC1(C)C` (stereo unspecified) the outcome was “inactive”.
With `Cc1ccc(C(C)C)cc1O` the AC50 was 26.9 µM (active).
In the case of `CCCCCCCCCCCCCC(=O)O`, the outcome is reported as “inactive”.
With `COC(C(=O)O)c1ccccc1` (stereo unspecified) the outcome was “inactive”.
For `CC(C=O)Cc1ccc(C(C)C)cc1` (stereo unspecified), the outcome was “inactive”.
With `Sc1nc(S)nc(S)n1` the outcome was “inactive”.
In the case of `CC(C)(Oc1ccc(CCNC(=O)c2ccc(Cl)cc2)cc1)C(=O)O`, the outcome is reported as “inactive”.
With `CC(C)=CCC/C(C)=C/COC=O` the outcome was “inactive”.
With `CC(C)=CCC[C@H](C)CC=O` the outcome was “inactive”.
In the case of `O=C(Cl)c1cccc(C(=O)Cl)c1`, the outcome is reported as “inactive”.
In the case of `O=C1NC(=O)c2ccccc21`, the outcome is reported as “inactive”.
With `c1ccc2[nH]ccc2c1` the outcome was “inactive”.
In the case of `CCCC1CCC(=O)O1` (stereo unspecified), the outcome is reported as “inactive”.
With `COc1cc(C(C)(C)C)c(O)c(C(C)(C)C)c1` the outcome was “inactive”.
With `OCCN1CCNCC1` the outcome was “inactive”.
For `C=C[Si](OCC)(OCC)OCC`, the outcome was “inactive”.
With `CCCCCCCCCCCCCOS(=O)(=O)O` the outcome was “inactive”.
With `C/C=C(\C)C(=O)OCc1ccccc1` the outcome was “inactive”.
With `C=C[C@@H](C)CCC=C(C)C` the outcome was “inactive”.
In the case of `S=C(S)NCCNC(=S)S`, the outcome is reported as “inactive”.
In the case of `N#Cc1nc(Cl)c(Cl)c(Cl)c1Cl`, the AC50 is reported as 4.14 µM (active).
For `[Ca+2]`, the outcome was “inactive”.
In the case of `O=C(O)c1ccc([N+](=O)[O-])cc1`, the outcome is reported as “inactive”.
For `CCCc1c(OCCCOc2ccc(OCC(=O)O)cc2)ccc(C(C)=O)c1O`, the AC50 was 27.5 µM (active).
With `CC(=O)[O][Al][O]C(C)=O` the outcome was “inactive”.
With `O=C1CCc2ccccc2O1` the outcome was “inactive”.
